Assay results from PubChem BioAssay (NCATS).
Records with an inconclusive call do not appear. Unmarked numbers belong to inactive results. The source made the active and inactive calls. Calls follow the shape of the dose curve; as a rule, active = well fitted activation curve with a large enough effect; inconclusive = small, poorly fitted or top-dose-only effect; inactive = no such curve, though single readings can be large or run the other way.

Target: Cellular tumor antigen p53 (Homo sapiens) (UniProt P04637)
Assay: Primary qHTS for small molecule compounds that upregulate eGFP-tagged delta133p53alpha (in N-terminal) cells. (AID 2060322); also: nearly all actives have a fitted effect of over 75% in size;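 as to activation: cells pre-induced with doxycycline then dosed without doxycycline; series mostly up to about 56 µM; 0% = DMSO vehicle and 100% = reference activator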
Conditions: NCI-H358 eGFP-delta133p53alpha fluorescence, 24 h; activation: active compounds read high
Outline: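 NCI-H358 cells pre-induced 24 h with 10 ng/ml doxycycline for eGFP-delta133p53alpha, plated dox-free and exposed 24 h at 37C to titrated compounds. Fixed, Hoechst-stained; gated GFP peak intensity by laser scanning cytometry, normalized to DMSO (0%) and 57.5 uM 5-azacytidine (100%).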
Potency is read from the fitted curve at half-maximal effect.

Chain of Cellular tumor antigen p53 (Homo sapiens) (P04637 whole entry, looked up): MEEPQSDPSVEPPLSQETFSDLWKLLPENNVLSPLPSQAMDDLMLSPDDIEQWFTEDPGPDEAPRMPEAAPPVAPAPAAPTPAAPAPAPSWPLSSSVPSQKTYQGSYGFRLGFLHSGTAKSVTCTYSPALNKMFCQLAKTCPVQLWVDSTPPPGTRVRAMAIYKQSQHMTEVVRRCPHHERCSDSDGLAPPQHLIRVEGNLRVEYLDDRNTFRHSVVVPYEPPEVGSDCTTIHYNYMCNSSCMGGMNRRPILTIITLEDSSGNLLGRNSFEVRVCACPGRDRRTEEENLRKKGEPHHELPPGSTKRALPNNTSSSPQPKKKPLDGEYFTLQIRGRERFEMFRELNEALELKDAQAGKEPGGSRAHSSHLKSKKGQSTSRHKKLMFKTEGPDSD

Compound	activation [%]	Potency
O=S(=O)(O)c1cc(I)c(O)c2ncccc12	11.7	
Oc1cccc2[nH]ccc12	-5.08	
O=C(c1ccco1)N1CCNCC1	-10.9	
COc1ccc(-c2oc3c(CC=C(C)C)c(OC4O[C@H](CO)[C@@H](O)[C@H](O)[C@@H]4O)cc(O)c3c(=O)c2OC2O[C@@H](C)[C@H](O)[C@@H](O)[C@@H]2O)cc1 (some centres not stated)	-27.6	
CCN[C@H]1CN(CCCOC)S(=O)(=O)c2sc(S(N)(=O)=O)cc21	13	
O=C1CC2(CCCC2)CC(=O)N1CCNCC1COc2ccccc2O1 (configuration not stated)	-5.86	
O=C1OC(OC(=O)c2cccnc2Nc2cccc(C(F)(F)F)c2)c2ccccc21 (configuration not stated)	-25.4	
OC1(c2ccc(Cl)cc2)CCNCC1	-8.47	
COc1cc(C(=O)NC2CCCNC2)cc(OC)c1OC (configuration not stated)	-3.95	
CNC(=O)[C@H](CC1=CN=C2C=CCC=C12)NC(=O)[C@@H](CC(=O)NO)CC(C)C	3.1	
COc1cc2c(cc1O)CCC1C2CC[C@@]2(C)C1CC[C@@H]2O (some centres not stated)	27.6	
O=c1[nH]c(=O)n([C@H]2O[C@H](CO)[C@@H](O)[C@@H]2O)cc1/C=C\Br	3.35	
Nc1nc2ccc(Cl)cc2c2nc(-c3ccco3)nn12		1.69 µM (active)
CCCCCCCCOc1ccccc1C(=O)Nc1ccc(C(=O)OCC[N+](C)(CC)CC)cc1	-5.01	
CC(NN)c1ccccc1 (configuration not stated)	6.69	
CCOC(=O)/C=C(C)/C=C/C=C(C)/C=C/c1c(C)cc(OC)c(C)c1C	9.6	
Cc1[nH]c(C=C2C(=O)Nc3ccccc32)c(C)c1CCC(=O)O		24.3 µM (active)
CC(COc1ccccc1)NC(C)C(O)c1ccc(O)cc1 (configuration not stated)	18.6	
CN1C(=O)CC(c2ccccc2)C1=O (configuration not stated)	10.7	
CNC[C@@H](O)[C@@H](O)[C@H](O)[C@H](O)CO	4.39	
Clc1ccc(-c2nc3sccn3c2C=NOCc2ccc(Cl)c(Cl)c2)cc1	-15.4	
Cc1cc2nc3c(=O)[nH]c(=O)nc-3n(C[C@H](O)[C@H](O)[C@H](O)CO)c2cc1C	-36.8	
CCN(CC)S(=O)(=O)c1ccc(C(=O)O)cc1	-11.7	
Cc1cccc(C=NNc2cc(N3CCOCC3)nc(OCCc3ccccn3)n2)c1	-13.3	
CCc1nn(CCCN2CCN(c3cccc(Cl)c3)CC2)c(=O)n1CCOc1ccccc1	-3.35	
Oc1cccc(-c2c3nc(c(-c4cccc(O)c4)c4ccc([nH]4)c(-c4cccc(O)c4)c4nc(c(-c5cccc(O)c5)c5ccc2[nH]5)CC4)C=C3)c1	25.9	
CC(=O)Oc1cccc(O)c1	18.6	
